# Data published in PubChem BioAssay AID651558 (National Center for Advancing Translational Sciences (NCATS), 2012).
# About 480 (40%) of roughly 1,200 compounds were called active. Not shown: some 29% with an inconclusive outcome. The list shows a part of the results. Values without a mark were called inactive. The call rests on the fitted dose curve; in most records, active means well fitted inhibition curve with a large enough effect; inconclusive means small, poorly fitted or top-dose-only effect; inactive means no such curve, though single readings can be large or run the other way.
# Assay: qHTS Assay to Find Inhibitors of Chronic Active B-Cell Receptor Signaling: Hit Validation in Primary Screen; further: nearly all actives have a fitted effect of over 75% in size
# Details: ABC-DLBCL IkB-luc/CBR ratio luminescence, 4 h; series mostly up to 46.1 µM; activity change, negative = inhibition: at the top concentration
# In short: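 TMD8 ABC-DLBCL cells carrying doxycycline-inducible IkBa-green luciferase fusion and free red luciferase, 0.5% FBS, dosed 46 uM–3 nM with doxycycline for 4 h at 37C. Green/red luminescence ratio normalized to basal and 10 uM MG-132.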
# On the % scale 0 is the no-effect control and ±100 the full control effect; potency means the concentration at half of the fitted maximal effect.
SMILES,"activity change, negative = inhibition",Potency
CN(C)c1nc(=Nc2cccc(Cl)c2)ss1,,20.6 µM (active)
CCN(CC(=O)Nc1ccccc1SC)Cc1nc2ccccc2c(=O)[nH]1,-6.31%,
Cc1cccc(NS(=O)(=O)c2ccc(-c3cnc(C4CC4)o3)cc2)c1C,,0.92 µM (active)
CCCCOc1ccc2c(C)cc(=O)oc2c1OCCCC,-11.1%,
C#CCOCCOCCOCCNc1nc(N2CCN(C(=O)[C@H](C(C)C)n3cc(CCO)nn3)CC2)nc(N2CCN(C(=O)[C@H]([C@@H](C)CC)n3cc(CCCN=C(N)N)nn3)CC2)n1,49.8%,
COc1ccc(C2CC(c3ccncc3)=NN2c2ccc(S(N)(=O)=O)cc2)cc1 (configuration not stated),112%,
OC[C@H]1O[C@@H](n2cnc3c(NC4CCCC4)nc(Cl)nc32)[C@H](O)[C@@H]1O,,1.3 µM (active)
Cc1ccc2nc(SCC(=O)Nc3cc(C(F)(F)F)ccc3N3CCOCC3)[nH]c2c1,,2.06 µM (active)
CCc1ccc(/C=N/NC(=O)c2cc(-c3ccncc3)nc3ccccc23)s1,,8.2 µM (active)
S=c1nc2ccccc2c2nc(-c3ccccc3)[nH]n12,,23.1 µM (active)
O=C(CNCc1ccccc1)Nc1ccc(Oc2ccccc2)cc1,-2.09%,
CC1(CCc2ccc(O)cc2)NC(=O)NC1=O (configuration not stated),-10.3%,
COc1ccc(OC)c(S(=O)(=O)Nc2ccc(-c3ccc4nnc(C)n4n3)cc2)c1,182%,
O=C(Cc1n[nH]c(=O)c2ccccc12)OCC(=O)c1ccc2c(c1)OCCO2,,20.6 µM (active)
CC1=NN(C(N)=S)C(=O)C1N=Nc1cccc(C)c1 (configuration not stated),21%,
Cc1cc(C)cc(C(=O)N2CC(=O)Nc3ccccc32)c1,,3.66 µM (active)
CCCCC[C@H](O)/C=C/[C@@H]1[C@@H](C/C=C\CCCC(=O)OC)[C@@H](O)C[C@H]1O,,0.103 µM (active)
CCOc1ccc(N(CC(=O)Nc2ccccc2OCC)S(=O)(=O)c2c(C)noc2C)cc1,,2.91 µM (active)
CN(CC(=O)Nc1ccccc1C(F)(F)F)C(=O)c1ccccc1Sc1ccccc1C#N,-11.6%,
C=CCN(CC=C)C(=S)NC(=O)c1ccc(OC)cc1,34.1%,
COc1ccc(/C=N/NC(=O)COc2ccccc2-c2ccccc2)cc1,,2.59 µM (active)
O=C(Cc1ccc(-n2c(=O)c3ccccc3n(Cc3ccccc3Cl)c2=O)cc1)NCC1CCCO1 (configuration not stated),,2.59 µM (active)
CNC(=O)[C@H]1O[C@@H](n2cnc3c(NCc4cccc(I)c4)ncnc32)[C@H](O)[C@@H]1O,,1.64 µM (active)
COc1cccc(-c2nnc(Nc3nc4c(F)cccc4s3)o2)c1,,0.326 µM (active)
COc1ccccc1-c1nnc2n1N=C(c1ccc(O)c(O)c1)CS2,,0.206 µM (active)

SMILES,"activity change, negative = inhibition",Potency
CC(/C=N/NC(=O)c1cc(-c2ccncc2)nc2ccccc12)=C\c1ccco1,,1.64 µM (active)
O=C(CSc1nnnn1-c1ccccc1)Nc1nsc(-c2ccc(Cl)cc2)n1,93.8%,
N#CC1=C(S)N(c2ccc(F)cc2)C(c2ccco2)NC1=O (configuration not stated),46.1%,
CC(=NNC(=O)c1cc(C)nc2ccccc12)c1ccc(N2CCOCC2)cc1,-17.3%,
CCN(c1cccc(C)c1)S(=O)(=O)c1ccc(-c2cc(C)no2)s1,,16.4 µM (active)
COc1ccccc1NS(=O)(=O)c1ccc(-c2cnc(C3CC3)o2)cc1,36.3%,
CC(C)(C)NC(=S)N/N=C/c1cccnc1,-5.02%,
O=C(Nc1nc2c(F)cc(F)cc2s1)c1ccccn1,,13 µM (active)
O=C1N/C(=C/c2ccc(N3CCOCC3)o2)C(=O)N1c1ccccc1,,16.4 µM (active)
COc1ccc(C2CC(c3c(O)cc(C)oc3=O)=NCCS2)c(OC)c1 (configuration not stated),,1.16 µM (active)
Cc1csc(N/N=C/c2ccccn2)n1,-0.0966%,
COc1ccc(NC(=S)N/N=C/c2ccc(F)cc2)cc1OC,-3.66%,
CCCOc1ccccc1C1CC(=O)Nc2cc3c(cc21)OCCO3 (configuration not stated),,7.31 µM (active)
NNC(=O)/C(=C\c1ccco1)NC(=O)c1ccco1,-4.29%,
COc1cc(OC)cc(C(=O)NCc2cc(C)nc3ccccc23)c1,-13.4%,
COc1cc(C(=O)N/N=C/c2sccc2C)cc(OC)c1OC,,1.46 µM (active)
COc1ccc(/C=C/C(=O)c2cc(F)ccc2OC(=O)c2ccccc2C)cc1OC,,1.3 µM (active)
O=C1OCC2=C1C(c1ccc(F)cc1)c1cc3c(cc1N2)OCO3 (configuration not stated),,0.116 µM (active)
COc1ccc(C(=O)n2c(-c3ccco3)nc3ccccc32)cc1,,18.4 µM (active)
Cc1cc(C)n(-c2nc3ccccc3c(=O)n2OCC#N)n1,,23.1 µM (active)
COc1ccc(C2=Nn3c(nnc3-c3ccccc3OC)SC2)cc1OC,,1.3 µM (active)
O=C(Oc1c(CN2CCOCC2)cc(Cl)c2cccnc12)c1cccs1,-6.17%,
C=CCNC(=S)N/N=C/c1ccc(C)cc1C,-9.31%,
COc1ccc(/C=N/Nc2nccnc2Cl)c(OC)c1,,23.1 µM (active)
O=C(N/N=C/c1ccc([N+](=O)[O-])o1)c1cc(-c2ccc(-c3ccccc3)cc2)nc2ccccc12,,4.61 µM (active)

SMILES,"activity change, negative = inhibition",Potency
O=C(c1ccc(Cl)cc1)c1cc([N+](=O)[O-])ccc1N1CCOCC1,,5.8 µM (active)
COc1cc(NC(=O)COC(=O)Cc2ccc(-c3ccccc3)cc2)cc(OC)c1,-9.19%,
CCOC(=O)c1ccccc1NC(=O)Cn1c(-c2nonc2N)nc2ccccc21,,2.31 µM (active)
CNC(=S)N/N=C1\C(=O)c2cccc3cccc1c23,,18.4 µM (active)
Cc1ccccc1C(=O)N1CCC(C(=O)N2CCN(Cc3ccc4c(c3)OCO4)CC2)CC1,-22%,
CCc1nnc(NC(=O)CSc2nnc(-c3ccccc3NC(=O)c3ccccc3)o2)s1,-5.82%,
COC(=O)Nc1nc2ccc(Sc3ccccc3)cc2[nH]1,52%,
O=C1CC(c2ccccc2)Cc2nc3ncnn3cc21 (configuration not stated),-0.669%,
COc1ccc(-c2c/c(=N\c3nc(-c4ccccc4)c(C)s3)c3ccccc3o2)cc1O,,8.2 µM (active)
COc1ccc(/C=C/C(=O)c2cc(Br)ccc2OC(=O)c2ccco2)cc1OC,,5.8 µM (active)
COc1ccc(N(CC(=O)NC2CCCC2)C(=O)Cn2nnc(-c3ccc(OC)c(OC)c3)n2)c(OC)c1,-8.97%,
Cc1ccc(COC(=O)c2cc([N+](=O)[O-])ccc2N2CCOCC2)cc1,,5.8 µM (active)
N#CC1=C2SCC(O)(c3ccccc3)N2C(=O)CC1c1ccccc1 (configuration not stated),,18.4 µM (active)
CCOc1ccc(C(=O)c2cc([N+](=O)[O-])ccc2N2CCOCC2)cc1,,0.116 µM (active)
COc1ccc(COc2cc(-c3cccc(OC)c3)nc3ccc(N)cc23)cc1,,2.91 µM (active)
CCOC(=O)C1(C)C(C(=O)OC)=C(c2ccc(OC)cc2)c2ccccc2N1C(=O)OC (configuration not stated),-6.99%,
CCNC(=S)NNc1ccccc1,-3.97%,
O=c1cc(-c2ccc(F)cc2)[nH][nH]1,4.42%,
O=C(Oc1ccc(Cl)c2cccnc12)C12CC3CC(CC(C3)C1)C2,74.1%,
CCOc1cc(-c2nnc(SCC(=O)NCc3ccccc3)nc2-c2ccc(OC)c(OCC)c2)ccc1OC,,2.59 µM (active)
C/C(=N\NC(=S)NC1CCCCC1)c1ccc(C)o1,-3.17%,
COc1ccc(C2=Nn3c(nnc3-c3ccccn3)SC2)cc1OC,23.8%,
CCCCC(=O)O[C@]1(C(=O)CO)CC[C@H]2[C@@H]3CCC4=CC(=O)CC[C@]4(C)[C@H]3[C@@H](O)C[C@@]21C,-25.2%,
C[C@]12CC[C@H]3C(=CCc4cc(O)ccc43)[C@@H]1CCC2=O,-23.1%,
COCCCNC(=O)C(=O)Nc1ccc2c(c1)N(S(=O)(=O)c1cccs1)CCC2,,16.4 µM (active)

SMILES,"activity change, negative = inhibition",Potency
CCOc1ccc(OCc2ccc(C(=O)N/N=C(\C)c3ccccn3)cc2)cc1,-1.73%,
COc1ccc(S(=O)(=O)N2c3ccccc3OCC2C)cc1 (configuration not stated),,16.4 µM (active)
Cc1ccccc1OCCc1c(C)[nH]c(=S)[nH]c1=O,,11.6 µM (active)
Oc1[nH]c2ccc(Br)cc2c1N=NC(=S)Nc1ccc(F)cc1,6.69%,
CCCCC[C@H](O)/C=C/[C@@H]1[C@@H](C/C=C\CCCC(=O)O)[C@@H](O)C[C@H]1O,,2.91 µM (active)
O=C(c1ccc(Br)cc1)c1cc([N+](=O)[O-])ccc1N1CCCCC1,,2.31 µM (active)
C(=N\Nc1nc2ccccc2s1)/c1ccccn1,,14.6 µM (active)
Cc1cc(=O)[nH]c2ccc(S(=O)(=O)Nc3ccc(O)cc3)cc12,-19.3%,
CCc1ccc(N2CC(C(=O)OCC(=O)Nc3ccccc3C)CC2=O)cc1 (configuration not stated),-2.86%,
COc1cccc(C2NC(=S)NC(C)=C2C(=O)c2ccccc2)c1OC (configuration not stated),,16.4 µM (active)
COc1cc(-c2noc(C)c2C#Cc2ccc(N)cc2)cc(OC)c1OC,,2.91 µM (active)
CCN(CC)c1ccc2c(c1)OC(N)=C(C#N)C2c1cccnc1 (configuration not stated),,1.03 µM (active)
Cc1ccc(NC(=S)NNC(C)(C)C)cc1,-1.5%,
O=C(c1cc([N+](=O)[O-])ccc1N1CCOCC1)N1CCN(c2ccccc2)CC1,,3.26 µM (active)
CCOc1ccc(N(CC(=O)Nc2ccccc2C)S(=O)(=O)c2c(C)noc2C)cc1,,14.6 µM (active)
COC(=O)c1cc(C(=O)N2CCN(c3cccc(Cl)c3)CC2)cc([N+](=O)[O-])c1,,5.8 µM (active)
CC(C)(C)NNC(=S)Nc1cccc(F)c1,-8.63%,
OC[C@H]1O[C@@H](n2cnc3c(NC4CCCC4)ncnc32)[C@H](O)[C@@H]1O,,1.84 µM (active)
Cc1ccc(C(=O)c2cc([N+](=O)[O-])ccc2N2CCOCC2)c(C)c1,,4.61 µM (active)
CCOc1cc(/C=C2\CN(C)C/C(=C\c3ccc(O)c(OCC)c3)C2=O)ccc1O,,6.51 µM (active)
COC(=O)C1C(O)=C(C=Nc2ccccc2)C(=O)CC1(C)C (configuration not stated),,16.4 µM (active)
COc1ccc(NC(=O)CSc2nc(N)c(C(=O)Nc3ccc(N(C)C)cc3)s2)cc1,-13.4%,
